Data on 24 compounds can be found in PubChem BioAssay (EPA / NIEHS).

Assay [1] addresses human Serotonin, 5-Hydroxytryptamine Receptor 2A (5HT2A), HTR2A (gene 3356) (UniProt P28223). Nature of the assay: NVS_GPCR_h5HT2A: NovaScreen (NVS) G Protein-Coupled Receptor Assay for human Serotonin, 5-Hydroxytryptamine Receptor 2A (5HT2A) (AID 2283249). Put shortly: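 Radioligand displacement on human cortex tissue extract, counted by filtration and scintillation 1.5 h post-dosing. Initial single-concentration screen at 25 uM in duplicate, concentration series in follow-up; DMSO as baseline.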

Assay [2] addresses guinea pig Opioid, Kappa 1 Receptor (OpiateK), OPRK1 (gene 100135587) (UniProt P41144). In words: NVS_GPCR_gOpiateK: NovaScreen (NVS) G Protein-Coupled Receptor Assay for guinea pig Opioid, Kappa 1 Receptor (OpiateK) (AID 2283252).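 Further: active means reduced radioligand binding relative to DMSO.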 Put shortly: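 Radioligand binding to kappa opioid receptor in guinea pig cerebellar membranes, read by filtration and scintillation at 2 h. Compounds first tested in duplicate at 25 uM, then actives in concentration series; signal loss fitted against DMSO.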

The target in assay [3] is human Adrenergic, Alpha 2A Receptor (Adra2A), ADRA2A (gene 150) (UniProt P08913). In words: NVS_GPCR_hAdra2A: NovaScreen (NVS) G Protein-Coupled Receptor Assay for human Adrenergic, Alpha 2A Receptor (Adra2A) (AID 2283257). Put shortly:
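Displacement of a specific radioligand from HT29 membrane protein was counted by filter scintillation after 1 h. Compounds were screened in duplicate at 25 uM, and actives were retested in concentration series. Fitting was positive-direction against DMSO.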

The target of assay [4] is human Serotonin, 5-Hydroxytryptamine Receptor 5A (5HT5A), HTR5A (gene 3361) (UniProt P47898). In words: NVS_GPCR_h5HT5A: NovaScreen (NVS) G Protein-Coupled Receptor Assay for human Serotonin, 5-Hydroxytryptamine Receptor 5A (5HT5A) (AID 2283251). Put shortly: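 Membranes from HEK293 cells, radioligand binding read by filtration and scintillation after 1 h. Single-concentration duplicate testing at 25 uM, then concentration-response for actives; positive-direction fitting relative to DMSO.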
Sequence of human Serotonin, 5-Hydroxytryptamine Receptor 5A (5HT5A), HTR5A (gene 3361) (P47898 whole entry, looked up): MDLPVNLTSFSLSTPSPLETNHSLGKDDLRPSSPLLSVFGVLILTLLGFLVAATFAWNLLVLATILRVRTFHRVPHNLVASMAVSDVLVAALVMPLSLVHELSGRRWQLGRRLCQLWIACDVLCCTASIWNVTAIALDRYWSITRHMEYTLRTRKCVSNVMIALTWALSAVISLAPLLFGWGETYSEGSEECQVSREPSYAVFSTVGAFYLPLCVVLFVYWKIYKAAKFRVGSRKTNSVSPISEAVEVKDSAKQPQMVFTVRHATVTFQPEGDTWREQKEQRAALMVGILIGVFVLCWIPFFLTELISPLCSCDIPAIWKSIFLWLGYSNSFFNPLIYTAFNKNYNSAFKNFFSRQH

In assay [5] the target is human Adenosine A1 Receptor (AdoRA1), ADORA1 (gene 134) (UniProt P30542). Nature of the assay: NVS_GPCR_hAdoRA1: NovaScreen (NVS) G Protein-Coupled Receptor Assay for human Adenosine A1 Receptor (AdoRA1) (AID 2283254). Put shortly: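 Each chemical is first tested twice at 25 uM, actives later in dilution series, against a radioligand bound to human cortex membranes; after 1 h, filter-retained counts are compared with DMSO controls, lower signal indicating displacement.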
Sequence of human Adenosine A1 Receptor (AdoRA1), ADORA1 (gene 134) (P30542 whole entry, looked up): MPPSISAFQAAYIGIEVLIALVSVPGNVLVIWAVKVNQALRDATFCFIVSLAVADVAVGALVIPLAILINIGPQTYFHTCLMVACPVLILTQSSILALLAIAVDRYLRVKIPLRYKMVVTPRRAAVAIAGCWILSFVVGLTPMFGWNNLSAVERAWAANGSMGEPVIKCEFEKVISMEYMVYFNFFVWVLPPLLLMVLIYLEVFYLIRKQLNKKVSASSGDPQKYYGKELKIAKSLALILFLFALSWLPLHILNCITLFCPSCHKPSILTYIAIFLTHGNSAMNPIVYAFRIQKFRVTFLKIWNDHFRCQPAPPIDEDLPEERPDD

The target in assay [6] is human Adenosine A2a Receptor (AdoRA2a), ADORA2A (gene 135) (UniProt P29274). In words: NVS_GPCR_hAdoRA2a: NovaScreen (NVS) G Protein-Coupled Receptor Assay for human Adenosine A2a Receptor (AdoRA2a) (AID 2283256). Put shortly: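 Compounds screened in duplicate at 25 uM, with actives followed up in concentration series, for displacement of a radioligand from HEK293-derived receptor protein. Bound counts read by filter scintillation at 1.5 hours, DMSO as baseline.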
Sequence of human Adenosine A2a Receptor (AdoRA2a), ADORA2A (gene 135) (P29274 whole entry, looked up): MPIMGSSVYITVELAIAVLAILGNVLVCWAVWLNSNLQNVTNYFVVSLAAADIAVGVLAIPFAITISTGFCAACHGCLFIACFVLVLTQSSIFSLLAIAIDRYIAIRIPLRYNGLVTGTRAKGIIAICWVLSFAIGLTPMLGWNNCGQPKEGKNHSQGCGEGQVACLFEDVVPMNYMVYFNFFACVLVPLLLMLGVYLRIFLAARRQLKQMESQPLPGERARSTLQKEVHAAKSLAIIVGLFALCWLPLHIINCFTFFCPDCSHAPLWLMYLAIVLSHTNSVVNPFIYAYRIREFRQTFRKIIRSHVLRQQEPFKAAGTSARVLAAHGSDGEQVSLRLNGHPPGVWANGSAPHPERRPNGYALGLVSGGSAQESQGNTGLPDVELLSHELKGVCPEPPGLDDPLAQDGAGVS

The target of assay [7] is human Adrenergic, Alpha 2c Receptor (Adra2C), ADRA2C (gene 152) (UniProt P18825). Nature of the assay: NVS_GPCR_hAdra2C: NovaScreen (NVS) G Protein-Coupled Receptor Assay for human Adrenergic, Alpha 2c Receptor (Adra2C) (AID 2283259). Put shortly:
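Screened first in duplicate at 25 uM, with actives then run as concentration series. Membranes from Sf9 cells were exposed for 1 h, and displacement of radioligand was counted after filtration, using DMSO as baseline.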

For assay [8], the system named is guinea pig Muscarinic, Peripheral (Mperiperal) Receptor, Non-selective Binding, gene 100379235. Nature of the assay: NVS_GPCR_gMPeripheral_NonSelective: NovaScreen (NVS) G Protein-Coupled Receptor Assay for guinea pig Muscarinic, Peripheral (Mperiperal) Receptor, Non-selective Binding (AID 2283250). The method, boiled down: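 Screened in duplicate at 25 uM, hits retested in concentration series to 50 uM max, using bladder membrane radioligand displacement from guinea pig. Filtration and scintillation counting 1 h post-dose, fitted relative to DMSO.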

The target in assay [9] is human Serotonin, 5-Hydroxytryptamine Receptor 6 (5HT6), HTR6 (gene 3362) (UniProt P50406). Nature of the assay: NVS_GPCR_h5HT6: NovaScreen (NVS) G Protein-Coupled Receptor Assay for human Serotonin, 5-Hydroxytryptamine Receptor 6 (5HT6) (AID 2283253). The procedure:
NVS_GPCR_h5HT6 is a biochemical, single-readout assay that uses extracted gene-proteins from HEK293 in a cell-free assay. Measurements were taken 1 hour after chemical dosing in a 96-well plate.NVS_GPCR_h5HT6 is one of one assay component(s) measured or calculated from the NVS_GPCR_h5HT6 assay. It is designed to make measurements of radioligand binding, a form of binding reporter, as detected with scintillation counting signals by Filter-based radiodetection technology.Data from the assay component NVS_GPCR_h5HT6 was analyzed into 1 assay endpoint. This assay endpoint, NVS_GPCR_h5HT6, was analyzed in the positive analysis fitting direction relative to DMSO as the negative control and baseline of activity. Using a type of binding reporter, loss-of-signal activity can be used to understand changes in the binding as they relate to the gene HTR6. Furthermore, this assay endpoint can be referred to as a primary readout, because the performed assay has only produced 1 assay endpoint. To generalize the intended target to other relatable targets, this assay endpoint is annotated to the gpcr intended target family, where the subfamily is rhodopsin-like receptor.
Binding assays used specific radioligands (tritiated, iodinated) with non-radioactive competitive displacement ligands in agonist or antagonist protocols (as indicated) and various reference compounds and inhibitors to titrate specific binding to receptors and transporters. Most enzyme assays (CYPs, kinases, phosphatases, proteases, HDACs) used recombinant protein and specific substrates (fluorescence mostly, some colorimetric and radioactive) and inhibitors, followed by a biochemical separation of substrate and product. All assays for the biochemical HTS were initially run in duplicate at a single concentration (10 uM for CYP450 assays and 25 uM for all others). […] Each assay was run with positive and negative controls, and concurrent controls on every plate. The follow-up (secondary) screen tested active chemical-pairs in concentration series, as well as a few additional assays not tested in the primary screen, some selected negative inactives, and several cases re-run in the concentration series for confirmatory purposes.

The target of assay [10] is human Adrenergic, Beta 1 Receptor (Adrb1), ADRB1 (gene 153) (UniProt P08588). In words: NVS_GPCR_hAdrb1: NovaScreen (NVS) G Protein-Coupled Receptor Assay for human Adrenergic, Beta 1 Receptor (Adrb1) (AID 2283258). The method, boiled down:
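Membranes/protein extracted from human neuroepithelioma cells, radioligand competition binding read by filtration and scintillation 2 h post-dose. Single 25 uM duplicate screen, then concentration-response follow-up; DMSO as negative control.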

Inconclusive results are not listed. Active and inactive are the calls of the source. How the source made its calls: active means hit-call score of the fitted dose curve at least 0.9, where 1 is the maximum; inconclusive means response in the unintended direction; inactive means score below 0.9.

Sequence of human Serotonin, 5-Hydroxytryptamine Receptor 2A (5HT2A), HTR2A (gene 3356) (P28223 whole entry, looked up): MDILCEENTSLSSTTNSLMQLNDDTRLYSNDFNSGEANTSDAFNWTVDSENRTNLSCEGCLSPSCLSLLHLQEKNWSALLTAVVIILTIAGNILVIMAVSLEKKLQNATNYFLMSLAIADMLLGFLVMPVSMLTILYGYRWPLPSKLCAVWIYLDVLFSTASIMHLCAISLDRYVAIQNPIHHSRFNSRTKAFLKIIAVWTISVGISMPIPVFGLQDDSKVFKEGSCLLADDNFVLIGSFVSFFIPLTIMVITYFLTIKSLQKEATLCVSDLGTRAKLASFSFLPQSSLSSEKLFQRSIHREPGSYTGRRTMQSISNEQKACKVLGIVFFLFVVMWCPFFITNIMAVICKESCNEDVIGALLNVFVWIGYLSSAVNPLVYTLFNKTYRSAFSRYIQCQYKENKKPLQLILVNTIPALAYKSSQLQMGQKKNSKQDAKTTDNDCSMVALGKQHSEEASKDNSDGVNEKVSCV
Sequence of human Serotonin, 5-Hydroxytryptamine Receptor 6 (5HT6), HTR6 (gene 3362) (P50406 whole entry, looked up): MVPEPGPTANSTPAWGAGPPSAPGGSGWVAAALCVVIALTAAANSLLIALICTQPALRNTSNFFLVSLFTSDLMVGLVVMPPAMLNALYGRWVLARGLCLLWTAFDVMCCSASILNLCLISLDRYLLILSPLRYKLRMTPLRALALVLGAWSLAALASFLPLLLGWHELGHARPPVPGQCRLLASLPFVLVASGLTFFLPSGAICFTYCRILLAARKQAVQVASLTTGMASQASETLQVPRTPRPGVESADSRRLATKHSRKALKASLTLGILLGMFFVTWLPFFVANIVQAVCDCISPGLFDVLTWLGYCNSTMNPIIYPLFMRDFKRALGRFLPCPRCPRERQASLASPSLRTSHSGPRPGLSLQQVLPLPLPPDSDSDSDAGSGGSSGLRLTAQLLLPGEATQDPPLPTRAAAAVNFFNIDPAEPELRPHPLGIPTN
Sequence of human Adrenergic, Alpha 2A Receptor (Adra2A), ADRA2A (gene 150) (P08913 whole entry, looked up): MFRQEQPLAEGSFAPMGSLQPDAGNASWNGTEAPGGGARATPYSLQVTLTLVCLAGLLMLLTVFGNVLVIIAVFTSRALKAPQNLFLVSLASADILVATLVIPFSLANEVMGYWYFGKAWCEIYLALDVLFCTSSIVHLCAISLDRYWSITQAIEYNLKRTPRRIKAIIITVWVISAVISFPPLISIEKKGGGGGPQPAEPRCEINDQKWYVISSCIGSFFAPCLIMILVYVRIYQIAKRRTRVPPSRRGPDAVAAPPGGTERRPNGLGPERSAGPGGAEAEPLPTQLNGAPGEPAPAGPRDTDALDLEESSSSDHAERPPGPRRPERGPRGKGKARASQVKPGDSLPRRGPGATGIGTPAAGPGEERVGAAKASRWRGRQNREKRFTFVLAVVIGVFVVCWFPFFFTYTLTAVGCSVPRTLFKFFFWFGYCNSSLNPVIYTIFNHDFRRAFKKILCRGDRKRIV
Sequence of human Adrenergic, Beta 1 Receptor (Adrb1), ADRB1 (gene 153) (P08588 whole entry, looked up): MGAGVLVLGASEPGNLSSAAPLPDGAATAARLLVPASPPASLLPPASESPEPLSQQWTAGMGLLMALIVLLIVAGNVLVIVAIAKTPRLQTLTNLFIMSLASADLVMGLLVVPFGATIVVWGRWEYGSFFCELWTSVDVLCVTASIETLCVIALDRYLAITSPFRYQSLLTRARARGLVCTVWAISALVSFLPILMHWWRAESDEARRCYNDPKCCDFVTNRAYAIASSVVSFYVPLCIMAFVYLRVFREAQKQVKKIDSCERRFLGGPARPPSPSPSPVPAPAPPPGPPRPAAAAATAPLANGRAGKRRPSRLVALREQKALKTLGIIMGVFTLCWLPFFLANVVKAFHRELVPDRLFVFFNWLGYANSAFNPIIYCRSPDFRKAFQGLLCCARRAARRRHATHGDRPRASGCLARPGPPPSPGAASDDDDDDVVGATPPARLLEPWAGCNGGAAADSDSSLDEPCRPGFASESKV
Sequence of guinea pig Opioid, Kappa 1 Receptor (OpiateK), OPRK1 (gene 100135587) (P41144 whole entry, looked up): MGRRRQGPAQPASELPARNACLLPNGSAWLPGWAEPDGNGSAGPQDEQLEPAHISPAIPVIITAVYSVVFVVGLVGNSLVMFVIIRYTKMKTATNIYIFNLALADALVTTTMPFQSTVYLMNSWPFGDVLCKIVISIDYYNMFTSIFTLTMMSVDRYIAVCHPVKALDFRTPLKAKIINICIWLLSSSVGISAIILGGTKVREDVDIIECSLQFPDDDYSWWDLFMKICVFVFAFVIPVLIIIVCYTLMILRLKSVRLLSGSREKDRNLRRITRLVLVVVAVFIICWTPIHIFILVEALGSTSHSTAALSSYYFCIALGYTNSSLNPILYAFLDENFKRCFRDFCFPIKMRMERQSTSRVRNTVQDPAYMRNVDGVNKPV
Sequence of human Adrenergic, Alpha 2c Receptor (Adra2C), ADRA2C (gene 152) (P18825 whole entry, looked up): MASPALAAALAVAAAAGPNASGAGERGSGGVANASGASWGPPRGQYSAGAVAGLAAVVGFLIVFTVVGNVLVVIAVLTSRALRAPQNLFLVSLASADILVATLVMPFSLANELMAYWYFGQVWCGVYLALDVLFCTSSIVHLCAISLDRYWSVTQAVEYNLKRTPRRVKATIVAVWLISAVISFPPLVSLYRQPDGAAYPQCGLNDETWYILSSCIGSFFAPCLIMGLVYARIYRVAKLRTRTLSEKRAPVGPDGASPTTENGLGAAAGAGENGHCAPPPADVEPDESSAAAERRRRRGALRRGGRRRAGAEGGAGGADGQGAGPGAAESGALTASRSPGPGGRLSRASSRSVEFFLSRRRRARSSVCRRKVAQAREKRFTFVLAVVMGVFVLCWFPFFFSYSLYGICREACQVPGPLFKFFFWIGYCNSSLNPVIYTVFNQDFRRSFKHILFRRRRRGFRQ

On to `O=c1c(-c2ccc(O)cc2)coc2cc(O)ccc12`, for which the compound was classed as inactive in assay [1].
As for `C#C[C@]1(O)CC[C@H]2[C@@H]3CCC4=CC(=O)CC[C@@H]4[C@H]3CC[C@@]21C`, in assay [2], the outcome was inactive.
As for `CCCCCCC(=O)O`, in [3], the call was inactive.
Regarding `CC[C@H](C)[C@@H](C(=O)O)n1sc2ccccc2c1=O`, the AC50 in [2] was 12.7 µM (active).
In the case of `CC[C@H](c1ccc(O)cc1)[C@@H](CC)c1ccc(O)cc1`, the values for the AC50 in assay [4], in [5] and in assay [6] were 1.69 µM (active), 8.65 µM (active) and 12.4 µM (active), respectively. Also, the outcome in assay [2] and in [7] was inactive.
Turning to `CCCOc1sc(C(=O)N2CCC(c3cc(CN)ccc3F)CC2)c(C)c1Br`, the AC50 was 14.3 µM (active) in assay [1]; 23.2 µM (active) in [8]; 15.1 µM (active) in assay [4]; 8.41 µM (active) in assay [9]; 17.2 µM (active) in assay [5]; 4.12 µM (active) in assay [3]. Further, the AC50 in [10] was 15.2 µM (active); in [7], 8.34 µM (active). For the same compound, in assay [2], the result was inactive.
Consider `CC(=O)NC1(c2cccc(F)c2)CCN(CC[C@@]2(c3ccc(Cl)c(Cl)c3)CN(c3ccccc3)C(=O)CO2)CC1`, for which the AC50 was 1.9 µM (active) in assay [1]; 20.8 µM (active) in assay [8]; 28.3 µM (active) in [4]; 20.8 µM (active) in assay [2]; 5.94 µM (active) in assay [9].
Take `Cc1oc(-c2ccccc2)nc1CCOc1ccc(C[C@H](Nc2ccccc2C(=O)c2ccccc2)C(=O)O)cc1`: the figures for the AC50 in assay [4], in assay [5] and in assay [7] were 9.5 µM (active), 25 µM (active) and 13.6 µM (active), respectively.
Take `CCCCCCCCCCCCc1ccccc1S(=O)(=O)O`: the AC50 in [4] is 6.39 µM (active); in assay [9], 31.9 µM (active); in assay [5] it was 18.1 µM (active); in assay [6], 22.6 µM (active); in assay [10], 6.83 µM (active); in assay [7], 7.16 µM (active). Moreover, the compound was classed as inactive in assay [2] and in [3].
On to `NC(=O)N(O)[C@@H]1C=C[C@H](Oc2cccc(Oc3ccc(F)cc3)c2)C1`, for which the AC50 in assay [4] is 14 µM (active); in [3], 6.62 µM (active). The result in [10] was inactive.
`CCCCCCCCCCCCCCCS(=O)(=O)Oc1ccccc1`: the outcome in [10] was inactive.
For `CN1CCN(c2ccccc2/C=C2\SCCN(c3ccc(Cl)c(Cl)c3)C2=O)CC1`, the AC50 is 1.9 µM (active) in [1]; 0.302 µM (active) in assay [4]; 3.39 µM (active) in [2]; 1.45 µM (active) in assay [9]; 3.51 µM (active) in [10].
For the compound `CCN(CC)CCNc1ccc(CNC=O)c2sc3ccc(OC)cc3c(=O)c12`, the AC50 is 5.83 µM (active) in assay [8]; 4.96 µM (active) in assay [4]; 25 µM (active) in [2]; 3.34 µM (active) in assay [5]; 5.28 µM (active) in [6]; 14.6 µM (active) in assay [7]. Further, the compound was called inactive in [3].
For the compound `O=C(OCCOCCOC(=O)c1ccccc1)c1ccccc1`, the AC50 in assay [5] was 5.62 µM (active).
As for `Oc1cc2ccccc2c2ccccc12`, the outcome in assay [6] was inactive.
`CC#C[C@]1(O)CC[C@H]2[C@@H]3CCC4=CC(=O)CCC4=C3[C@@H](c3ccc(N(C)C)cc3)C[C@@]21C`: the outcome in [5] and in assay [6] was inactive.
In the case of `O=C(O)Cc1cc(I)c(Oc2cc(I)c(O)c(I)c2)c(I)c1`, the call in assay [4] and in assay [5] was inactive.
For the compound `CN1CCC[C@H]1c1cccnc1`, the call in assay [8] was inactive.
For `CCCOC(=O)c1ccc(O)cc1`, the AC50 in [5] was 11.8 µM (active).
For the compound `CCCCCCCC(=O)O`, the compound was classed as inactive in assay [8], in assay [2] and in assay [5].
For the compound `NC(=O)N1C(=O)C(C(=O)c2cc(Cl)cs2)c2cc(F)c(Cl)cc21` (stereo not drawn), the AC50 in assay [4] is 41.3 µM (active); in [5], 8.46 µM (active); in assay [6] it was 19.7 µM (active); in assay [7], 25 µM (active). Moreover, in assay [10], the call was inactive.
In the case of `CC(C)(C)c1ccc(O)c(C(C)(C)C)c1`, the outcome in assay [6] was inactive.
Take `CC(C)(C)c1cc(C(C)(C)C)c(O)c(C(C)(C)C)c1`: the outcome in [1] was inactive.
In the case of `CCC(=C(c1ccc(O)cc1)c1ccc(OCCN(C)C)cc1)c1ccccc1`, the AC50 in assay [4] was 3.32 µM (active); in assay [9], 1.74 µM (active); in assay [5], 2.12 µM (active); in assay [6], 3.08 µM (active); in assay [7], 4.42 µM (active).
